The whole screen tested about 350,000 compounds, of which about 31,000 (8.9%) were called active. Roughly 15% stayed inconclusive and do not appear here. The call rests on the fitted dose curve; in most records, active means well fitted inhibition curve with a large enough effect; inconclusive means small, poorly fitted or top-dose-only effect; inactive means no such curve, though single readings can be large or run the other way. The list comes from a sample in which actives are over-represented; it also holds similar structures and randomly drawn compounds.
target: Histone-lysine N-methyltransferase EHMT2 (Homo sapiens) (UniProt Q96KQ7); assay: qHTS Assay for Inhibitors of Histone Lysine Methyltransferase G9a; conditions: G9a H3K9 monomethylation, AlphaScreen, 2 h; series mostly up to 59 µM; activity, negative = inhibition: at the top concentration; further: nearly all actives have a fitted effect of over 75% in size
Procedure, shortened: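 G9a (20 nM) preincubated 15 min RT with compounds, then 500 nM biotinylated H3K9 peptide and 20 uM SAM added; 2 h RT reaction. Monomethyl-H3K9 product detected by AlphaScreen with anti-H3K9me1 antibody, streptavidin donor and anti-rabbit IgG acceptor beads.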
On the % scale 0 is the no-effect control and ±100 the full control effect; potency means the concentration at half of the fitted maximal effect.

Sequence of Histone-lysine N-methyltransferase EHMT2 (Homo sapiens) (Q96KQ7 913-1193 limits assumed): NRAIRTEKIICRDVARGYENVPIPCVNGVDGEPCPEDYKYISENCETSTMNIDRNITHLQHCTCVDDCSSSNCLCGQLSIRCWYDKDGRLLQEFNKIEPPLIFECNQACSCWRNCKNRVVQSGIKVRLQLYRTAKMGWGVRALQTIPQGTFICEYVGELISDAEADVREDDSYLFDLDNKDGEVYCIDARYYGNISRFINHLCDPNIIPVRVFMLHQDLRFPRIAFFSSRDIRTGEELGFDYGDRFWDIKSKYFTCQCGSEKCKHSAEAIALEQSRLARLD

SMILES	activity, negative = inhibition	Potency
CC(=O)c1ccc(NC(=O)c2nc3nc(C)cc(C(F)F)n3n2)cc1	5.77% (inactive)	
Brc1ccc(-c2csc(N/N=C/c3cccnc3)n2)cc1		14.1 µM (active)
Cc1ccc(C)n1C(Cc1ccccc1)C(=O)O (centres undefined)		35.5 µM (active)
O=C(C1CCC(Cn2c(=O)c3sccc3n(Cc3ccccc3F)c2=O)CC1)N1CCCCC1 (centres undefined)	-12.4% (inactive)	
CCOc1ccc(NC(=O)CN(C)C(=O)c2c(C)noc2C)cc1OCC	2.91% [at 102 µM] (inactive)	
Cc1ccc(-c2cn3c(n2)sc2cc(C(=O)NCCCc4ccccc4)ccc23)cc1	5.4% (inactive)	
Cc1sc2ncnc(N3CCC(C(=O)Nc4ccc(F)cc4Cl)CC3)c2c1C	-22.6% [at 12.7 µM] (inactive)	
Cc1ccc(OCC(O)CN2CCN(CC(O)COc3ccc(C)cc3Cl)CC2)c(Cl)c1 (centres undefined)	23.1% [at 102 µM] (inactive)	
CCCCC12CN3CC(C)(CN(C1)C3c1ccc(O)c(OC)c1)C2=O (centres undefined)	-6.49% (inactive)	
O=C(Nc1sc2c(c1-c1nc3ccccc3[nH]1)CCCC2)C1CC1		50.1 µM (active)
CN(CC(=O)Nc1cccc(F)c1)CC(=O)Nc1cccc([N+](=O)[O-])c1	-15.7% (inactive)	
O=C(CNC(=O)c1ccc(Br)o1)NCC1CCCO1 (centres undefined)	36.6% [at 102 µM] (inactive)	
CN(Cc1ccccc1)C(=O)CSc1nc2ccccc2[nH]1	2.4% (inactive)	
O=C(NCc1ccncc1)C1CCCN(S(=O)(=O)c2ccc(Br)cc2)C1 (centres undefined)	-5.72% [at 102 µM] (inactive)	
Cc1ccc(O)c(NC(=O)c2cc(-c3ccco3)on2)c1	-12.3% [at 102 µM] (inactive)	
COCCN(CCOC)c1nc(N)c2c(N)nc3c(c2c1C#N)CC(=O)N3Cc1ccc(Cl)cc1		17.8 µM (active)
N#Cc1cccc(CN2CCC(=O)N(CCO)CC2)c1	-5.64% [at 102 µM] (inactive)	
CCc1nc2ccc(C(=O)N3CCN(c4cc(Cl)ccc4C)CC3)cc2nc1CC	9.41% (inactive)	
COc1cc(OC)cc(C(=O)NCC(=O)N2CCCCCCC2)c1	12.1% [at 12.7 µM] (inactive)	
O=C(COC(=O)c1ncc(Cl)c(Cl)c1Cl)NNC(=O)c1ccccc1	5.49% [at 102 µM] (inactive)	
Cc1ccc(/C=N/NC(=O)CN2CCN(Cc3ccccc3)CC2)s1	14.1% [at 102 µM] (inactive)	
COc1cccc2cc(-c3nc(Cl)c4c5c(sc4n3)CC(C)CC5)c(=O)oc12 (centres undefined)	-7.79% (inactive)	

SMILES	activity, negative = inhibition	Potency
O=C(COC(=O)Cc1ccc(Br)cc1)Nc1ccc(N2CCOCC2)cc1	4.16% (inactive)	
COC(=O)c1cc(S(=O)(=O)N2CCN(c3cc(Cl)ccc3C)CC2)c[nH]1	-11.2% (inactive)	
Cn1c(N)c(C(=O)COC(=O)COc2ccc(Cl)cc2)c(=O)n(C)c1=O	17.9% [at 12.7 µM] (inactive)	
COc1ccc(NC(=O)CN(C)C(=O)c2cc(C3CC3)nn2-c2ccccc2)cc1	-2.32% [at 2.33 µM] (inactive)	
C/C(=N\NC(=O)NC1CCCCC1)c1ccc(OC(F)F)cc1OC(F)F	7.82% [at 102 µM] (inactive)	
Cc1ccccc1C(=O)NC(=S)Nc1ccc(N2CCN(C(=O)c3ccccc3)CC2)cc1	-1.64% [at 102 µM] (inactive)	
Cc1cc(C)n(S(=O)(=O)c2cccc([N+](=O)[O-])c2)n1	-7.95% [at 102 µM] (inactive)	
Cc1nccn1CC(=O)N/N=C/c1ccc(O)c(O)c1		7.08 µM (active)
O=S(=O)(c1ccc(F)cc1)N1CCN(Cc2ccccc2C(F)(F)F)CC1		10 µM (active)
N#Cc1ccsc1NC(=O)CN1CCN(S(=O)(=O)c2cc(Cl)ccc2Cl)CC1		50.1 µM (active)
CCCC[C@H]1C(=O)N(c2ccccc2)N(c2ccc(O)cc2)C1=O		7.94 µM (active)
C=CCn1c(SCc2cccc(F)c2)nc2cc(C(=O)N3CCC(C(N)=O)CC3)ccc2c1=O	-26% [at 102 µM] (inactive)	
COCCCNC(=O)c1ccc(NC(=O)c2nsc3ccccc23)cc1	2.19% (inactive)	
Cc1ccc(C(=O)Nc2ccccc2F)cc1S(=O)(=O)N1CCOCC1	0.422% (inactive)	
Cc1ccc(S(=O)(=O)NCCSc2ccccc2)cc1[N+](=O)[O-]	-13.4% (inactive)	
Cc1nc(SCC(=O)Nc2ccc(C(=O)O)cc2)n[nH]1	6.19% (inactive)	
CC(=O)Nc1c(C)nn(-c2ccccc2)c1N1CCC(C(=O)Nc2cc(Cl)ccc2C)CC1	17.8% (inactive)	
Cc1csc(SCC(=O)Nc2sccc2C#N)n1	2.21% [at 102 µM] (inactive)	
CC(C)c1ccc(NC(=O)c2cc(S(=O)(=O)N3CCc4ccccc4C3)ccc2F)cc1		25.1 µM (active)
CCCCC(=O)Nc1ccc(C(=O)NCCCn2ccnc2)cc1		12.6 µM (active)
CCc1nnc(NS(=O)(=O)c2ccc(NS(=O)(=O)c3ccccc3)cc2)s1	2.62% [at 12.7 µM] (inactive)	
Nc1nc(SCC(=O)Nc2ccc(Cl)c([N+](=O)[O-])c2)n[nH]1	-3.46% [at 12.7 µM] (inactive)	

SMILES	activity, negative = inhibition	Potency
O=C(CN1CCN(C/C=C/c2ccccc2)CC1)Nc1ccc(F)cc1F	-7.31% [at 102 µM] (inactive)	
Cn1c(=O)[nH]c(=O)c2c1nc(NCCc1ccccc1)n2Cc1ccc(F)cc1	7.33% (inactive)	
COc1ccc(CNC(=O)CC2Oc3ccc(C)cc3NC2=O)cc1 (centres undefined)	7.92% (inactive)	
CCc1noc(C)c1C(=O)Nc1nc2ccc(OC)cc2s1	-2.24% [at 12.7 µM] (inactive)	
O=[N+]([O-])/C(N=Nc1ccccc1)=N\Nc1ccccc1		31.6 µM (active)
Cc1ccccc1CN1CCN(CC(=O)NCc2ccccn2)C1=O	5.93% (inactive)	
COc1ccc(-c2cc(C(F)(F)F)nc(SCC(=O)N(C)Cc3ccccc3)n2)cc1OC	16.6% (inactive)	
COc1ccc(N2C(=O)CNC2=S)cc1	-12.5% (inactive)	
O=C(O)c1ccccc1-c1ccccc1C(=O)NCCc1ccccc1	15.9% [at 102 µM] (inactive)	
COc1cc(/C=C2/C(=O)ON=C2C)ccc1OCc1cccc(F)c1		50.1 µM (active)
COc1cccc(OC)c1C(=O)NC(=S)NCc1ccco1	-48.7% [at 102 µM] (inactive)	
Cc1nc(-c2ccc([N+](=O)[O-])cc2)c(-c2ccccc2)o1		15.8 µM (active)
COc1ccccc1N1CCN(CC(=O)Nc2ccnn2C2CCCC2)CC1	10.3% [at 2.33 µM] (inactive)	
O=S(=O)(O)c1nc2ccccc2n1Cc1ccc(Cl)cc1Cl	-19.1% (inactive)	
Cc1ccc2nnn(Cc3cccc(C(C)(C)C)c3O)c2c1	15.4% [at 2.33 µM] (inactive)	
CC(C)c1ccc(NC(=O)Cn2ncc3ccccc32)cc1	16.2% [at 102 µM] (inactive)	
COCCn1cnnc1SCC(=O)Nc1cccc(S(=O)(=O)N2CCCCC2)c1	-9.19% [at 12.7 µM] (inactive)	
CC1CCCC(NC(=O)c2cc(-c3ccncc3)nc3ccccc23)C1C (centres undefined)	-22.5% [at 102 µM] (inactive)	
O=C(/C=C/c1ccccc1)N1CCN(Cc2cc(=O)n3nc(-c4ccccc4F)sc3n2)CC1	3.63% (inactive)	
c1ccc(CSc2nnc(-c3ccco3)c(-c3ccco3)n2)cc1		6.31 µM (active)

Reference: PubChem BioAssay AID504332 (National Center for Advancing Translational Sciences (NCATS), 2011)
